Activity calls are given as the source filed them. How the source made its calls: active means hit-call score of the fitted dose curve at least 0.9, where 1 is the maximum; inactive means score below 0.9.
These compounds were tested on catalase (CAT), CAT (gene 847) (assay: LTEA_HepaRG_CAT: Life Technologies and Expression Analysis (LTEA) Assay for catalase (CAT) using HepaRG (AID 2283452;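 on AC50: TaqMan qRT-PCR signal normalized to ACTB GAPDH and POLR2A housekeeping genes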)). Conditions: mRNA level, 48 h; actives raise or lower the signal.
Protocol: LTEA_HepaRG is a cell based, multiplexed-readout assay that uses HepaRG, a human liver cell line, with measurements taken at 48 hours after chemical dosing on a 96-well plate.LTEA_HepaRG_CAT is one of 102 assay component(s) measured in the LTEA HepaRG cell culture assay. It is a marker of Oxidative Stress.Data from the assay component LTEA_HepaRG_CAT was analyzed into 1 endpoint. This assay endpoint, LTEA_HepaRG_CAT, was analyzed with bidirectional fitting relative to DMSO as the negative control and baseline of activity. Using a type of inducible reporter, measures of mRNA induction for gain or loss-of-signal activity can be used to understand regulation of transcription factor activity. To generalize the intended target to other relatable targets, this assay endpoint is annotated to the catalase intended target family, where the subfamily is oxidative stress.
A total of 1060 chemcials from the ToxCast library were tested in eight-point concentration-response experiments. Cell culture and cytotoxicity assays were conducted at Thermo Fisher Scientific's Custom Services facility (Madison, WI). A single lot of human HepaRG cells (Thermo Fisher Scientific, Frederick, MD) was used for the cell culture experiments. 96-well format collagen type I coated plates of human HepaRG cells were prepared using established methods. Briefly, cryopreserved HepaRG cells were thawed, plated at a density of approximately 100,000 cells/well in HepaRG Thaw, Plate, and General Purpose media (HPRG770, Thermo Fisher Scientific), and incubated for 48 hours. 0.5% DMSO was selected as vehicle control to balance the requisite need of DMSO in HepaRG cultures to maintain differentiation (for example, baseline metabolism, proportions of hepatocytes vs. cholangiocytes), while enabling further hepatic receptor pathway activation (for example, PXR and CAR) in response to chemical exposure. 48 hours after plating, the culture medium was replaced with HepaRG Serum-Free Incudtion Media. Cells were exposed to each test chemical in duplicate and maintained in CO2 incubators for another 48 hours. Chemical plates were thawed to room temperature and 200x concentrations of treatment groups were prepared. 8-point conentration-reponse curves were made with the highest exposure at 100 uM, followed by half-log dilutions, all in 0.5% DMSO. Each test plate contained variouse controls, induction positive controls (1mM phenobarbital), cytotoxicity positive controls ([…] aflatoxin B1), vehicle controls (0.5% DMSO), and total lysis controls (0.5% DMSO). Cell morphology images were taken using an Essen IncuCyte FLR automated microscope, with six 96-well plates imaged in about 24 minutes. Images were captured and exported and JPEG files. Spent culture media was transfered to black-well plates for the LDH assay, and remaining media was sorted at -80 C for later use. Cells were treated with RLT buffer and frozen until shipped for gene expression analysis. Total RNA was isolated from the cell suspension in 75 uL of Buffer RLT (Qiagen, Germantown, MD 20874) by Quintiles/Expression Analysis (Durham, NC) using a custom isolation procedure. Total RNA from each plate well was transferred to a preamplification plate. Fluidigm's 96.96 Dynamic ArrayTM (Fluidigm, Amsterdam, the Netherlands) technology was used for gene expression analyses by quantitative reverse transcription polymerase chain reaction (qRT-PCR, performed by Quintiles/Expression Analysis, Durham, NC)89. Standard TaqManTM Assays (Applied Biosystems/ThermoFisher Scientific, Foster City, CA) were used to assess the expression of 93 genes selected based on their selectivity and sensitivity to important hepatic receptors known to be modulated by environmental chemicals; importance in human hepatocyte functionality; and hepatotoxicity. […]

| Compound | outcome | AC50 |
| --- | --- | --- |
| Cc1cn([C@H]2C[C@H](N=[N+]=[N-])[C@@H](CO)O2)c(=O)[nH]c1=O | inactive | – |
| CCN(Cc1cccnc1)C(=O)c1cccc(Cl)c1[C@]1(C)C(=O)N(Cc2ccc(OC)cc2OC)c2ccc(Cl)cc21 | – | 18.4 µM (active) |
| Cc1ccc(C(C)C)cc1 | inactive | – |
| CCCCCCCCOC(=O)c1cc(O)c(O)c(O)c1 | inactive | – |
| CCCC(=O)OCCC(C)C | inactive | – |
| CN(C[C@@H](CC[N+]12CCC(C3CCCCC3)(CC1)CC2)c1ccc(Cl)c(Cl)c1)C(=O)c1cc(C(F)(F)F)cc(C(F)(F)F)c1 | – | 17.5 µM (active) |
| Cc1c2ccccc2c(C)c2c1ccc1ccccc12 | – | 48.5 µM (active) |
| Cc1ccc2oc(CN(Cc3ccccc3)C(=O)Nc3c(F)cc(F)cc3F)c(-c3ccc(Cl)cc3)c2c1 | – | 8.81 µM (active) |
| CC(C)(O)c1ccc(CNC(=O)c2cccnc2Oc2ccc3nonc3c2)cc1 | inactive | – |
| CN(C)C(=O)C1(N2CCCCC2)CCN(CC[C@@]2(c3ccc(Cl)c(Cl)c3)CN(C(=O)c3ccccc3)CCO2)CC1 | – | 17.2 µM (active) |
| CC(C)(c1cc(Br)c(O)c(Br)c1)c1cc(Br)c(O)c(Br)c1 | inactive | – |
| O=C(Nc1ccc(Cl)cc1)Nc1ccc(Cl)c(Cl)c1 | – | 16.6 µM (active) |
| CCN(CC)C(=O)c1cc(S(=O)(=O)Cc2ccccc2)c(N2CCC(c3ccccc3)CC2)cc1N(CC)CCN(C)C | – | 30.2 µM (active) |
| CCCCCCCC[Si](OCC)(OCC)OCC | inactive | – |
| NC(=O)c1nc(-c2cccc(-c3cc(F)ccc3OCC(F)(F)C(F)(F)F)c2)n[nH]1 | – | 50 µM (active) |
| Cc1ncc(CO)c(CO)c1O | inactive | – |
| CC/C(=C(/CC)c1ccc(O)cc1)c1ccc(O)cc1 | – | 91.7 µM (active) |
| c1ccc2ccccc2c1 | inactive | – |
| O=C=NCCCCCCN=C=O | inactive | – |
| CC[C@H](NC(=O)c1cc(F)ccc1NS(=O)(=O)c1cccc2cccnc12)c1ccccc1 | – | 59.2 µM (active) |

| Compound | outcome | AC50 |
| --- | --- | --- |
| CCCOC(=O)c1cc(O)c(O)c(O)c1 | inactive | – |
| CCCCCCCCN(C)CCCCCCCC | inactive | – |
| O=c1[nH]sc2ccccc12 | inactive | – |
| COCC(C)OCC(C)OCC(C)O (stereo not given) | inactive | – |
| Cc1cccc2ccccc12 | inactive | – |
| CC1=CC(=O)/C(=C(/C)O)C(=O)O1 | inactive | – |
| CN(C)c1ccc(C(=C2C=CC(=[N+](C)C)C=C2)c2ccc(N(C)C)cc2)cc1 | – | 3.73 µM (active) |
| CCO[Si](CCCNC(N)=O)(OCC)OCC | inactive | – |
| O=C(O)c1ccccc1C(=O)OCc1ccccc1 | inactive | – |
| OCCO | inactive | – |
| O=C1O[C@H]([C@@H](O)CO)C(O)=C1O | inactive | – |
| Oc1ccccc1 | inactive | – |
| O=C(O)c1ccccc1-n1cc(C(=O)O)c(=O)c2cc(Nc3c(F)cc(F)cc3Cl)c(Cl)cc21 | inactive | – |
| C[C@]12CC[C@@H]3c4ccc(O)cc4CC[C@H]3[C@@H]1CC[C@H]2O | inactive | – |
| OC12N=C(c3ccccc3)SC1Cc1cc(Cl)ccc12 (stereo not given) | – | 16.6 µM (active) |
| Cc1oc2c(NC(=O)c3c(Cl)cccc3Cl)cccc2c1C(C)(C)O | – | 29.3 µM (active) |
| CC(C)(C)c1csc(-c2cc3cc(OCc4ccccc4CC(=O)O)ccc3o2)n1 | – | 28.3 µM (active) |
| Clc1cc(Cl)c2c(c1)N=C1CCCCCN1C2 | inactive | – |
| O=c1ccc2ccccc2o1 | inactive | – |
| c1ccc2n[nH]nc2c1 | inactive | – |

Reference: PubChem BioAssay (EPA / NIEHS)
